The text below walks through data of PubChem BioAssay (Tox21).

Experiment [1] is described as follows: qHTS assay to identify small molecule agonists of H2AX - cell viability counter screen (AID 1224847; calls by dose curve; further: nearly all actives have a fitted effect of over 30% in size; further: potency means the concentration at half of the fitted maximal effect; on activity change, negative = cytotoxicity: top concentration of the series differs between compounds). In a few lines:
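Compounds tested at 15 concentrations were incubated 3 hr at 37C with wild-type CHO-K1 cells; cellular ATP-based luminescence (CellTiter-Glo) indicated viability.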
In general terms: qHTS replaces the single test concentration by a dilution series.

The nature of experiment [2]: qHTS RealTime-Glo MT Cell Viability Assay in HepG2 cells - 24 hour (AID 1224867). Further: nearly all actives have a fitted effect of over 50% in size. Further: potency means the concentration at half of the fitted maximal effect. In a few lines: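 Cells + NanoLuc/prosubstrate dispensed (600 cells/well) → 5 h at 37 C/5% CO2 → compounds in DMSO transferred → 40 h incubation at 37 C, luminescence read at 0, 8, 16, 24, 32, 40 h.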
Experiment [3] in a line: qHTS RealTime-Glo MT Cell Viability Assay in HEK293 cells - 32 hour (AID 1224868). Further: nearly all actives have a fitted effect of over 50% in size. Further: potency means the concentration at half of the fitted maximal effect. On activity change, negative = cytotoxic: top concentration of the series differs between compounds. Put shortly: (§1)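 Tox21 10K qHTS, HEK293, 600 cells/well, RealTime-Glo reagent co-dispensed with cells; 5 h preincubation, compound by pintool, 37 C, luminescence at 0–40 h.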
Experiment [4] can be described thus: A CellTox Green Cytotoxicity Assay to monitor cytotoxicity in HEK293 cells - 0 hour (AID 1224869). Further: nearly all actives have a fitted effect of over 50% in size. In a few lines:
(§2)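 Each value comes from one timepoint of a single continuous run in which HEK293 cells with CellTox Green were exposed to compound for up to 40 h at 37 C, dye fluorescence rising with cell death.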

Experiment [5] can be described thus: qHTS RealTime-Glo MT Cell Viability Assay in HepG2 cells - 40 hour (AID 1224870). Further: nearly all actives have a fitted effect of over 50% in size. Put shortly: (§3)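 Real-time viability: cells seeded at 600 per well together with NanoLuc and cell-permeant prosubstrate, compounds added after 5 h incubation. Luminescence tracked at 0, 8, 16, 24, 32 and 40 h of exposure.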
Experiment [6] in a line: A CellTox Green Cytotoxicity Assay to monitor cytotoxicity in HEK293 cells - 40 hour (AID 1224871). Further: nearly all actives have a fitted effect of over 45% in size. Further: potency means the concentration at half of the fitted maximal effect. In a few lines:
as §2

Experiment [7] is described as follows: qHTS RealTime-Glo MT Cell Viability Assay in HEK293 cells - 16 hour (AID 1224872). Further: nearly all actives have a fitted effect of over 50% in size. Further: potency means the concentration at half of the fitted maximal effect. On activity change, negative = cytotoxicity: top concentration of the series differs between compounds. Put shortly: as §1
The nature of experiment [8]: qHTS RealTime-Glo MT Cell Viability Assay in HepG2 cells - 8 hour (AID 1224873). Further: nearly all actives have a fitted effect of over 55% in size. Put shortly:
as §3

A number with no mark means an inactive call. Results filed as inconclusive are left out. Active and inactive are the calls of the source. Unless noted, the call rests on the fitted dose curve; in most records, active means well fitted curve in the direction sought with a large enough effect in the repeat runs; inconclusive means weak or mixed curves; inactive means no such curve, though single readings can be large; an effect the other way counts as inactive or inconclusive.
On the % scale 0 is the no-effect control and ±100 the full control effect.

Take `C=CC(=O)OCCOC1C2CCC1C1CC=CC12` (stereo not drawn): the activity change, negative = cytotoxicity in experiment [1] is 1.49% [at 31.6 µM]; in experiment [2] it was 3.51% [at 15.8 µM]; in experiment [7] it was -2.12% [at 15.8 µM]. Also, the activity change, negative = cytotoxic in experiment [3] was 0.499% [at 15.8 µM]; in experiment [5] it was 5.7% [at 15.8 µM]. Besides, the cytotoxicity in experiment [4] was -3.9% [at 15.8 µM]. The cytotoxicity increase in experiment [6] is -0.257% [at 15.8 µM]. Further, in experiment [8], the viability change, negative = cytotoxic is 0.124% [at 15.8 µM].
For `O=C(O)CN(CCCN(CC(=O)O)CC(=O)O)CC(=O)O`, the activity change, negative = cytotoxicity is 0.112% [at 31.6 µM] in experiment [1], -3.25% [at 15.8 µM] in experiment [2] and -5.66% [at 15.8 µM] in experiment [7]. Besides, the activity change, negative = cytotoxic in experiment [3] is -12.4% [at 15.8 µM]; in experiment [5] it was 22.2% [at 15.8 µM]. Moreover, the cytotoxicity in experiment [4] is -2.37% [at 15.8 µM]. Further, in experiment [6], the cytotoxicity increase was 0.268% [at 15.8 µM]. Moreover, the viability change, negative = cytotoxic in experiment [8] was -18.6% [at 15.8 µM].
`COCCC(=O)OC`: the Potency result in experiment [1], in experiment [2], in experiment [3], in experiment [4], in experiment [5] and in experiment [6] was “inactive” throughout. For the same compound, the Potency result in experiment [7] and in experiment [8] was “inactive” in each case.
Take `C/C(=N\[Si](C)(C)C)O[Si](C)(C)C`: the Potency entry in experiment [1], in experiment [2], in experiment [3], in experiment [4], in experiment [5] and in experiment [6] was “inactive” each time. The Potency entry in experiment [7] and in experiment [8] was “inactive” in each case.
Take `CCOC=C(C(=O)OCC)C(=O)OCC`: the Potency result in experiment [1], in experiment [2], in experiment [3], in experiment [4], in experiment [5] and in experiment [6] was “inactive” each time. Besides, the Potency result in experiment [7] and in experiment [8] was “inactive” each time.
As for `CCCCCCCCCCCCS(=O)(=O)Cl`, the activity change, negative = cytotoxicity in experiment [1] was 2.47% [at 31.6 µM]; in experiment [2], 3.24% [at 15.8 µM]; in experiment [7] it was 11.1% [at 15.8 µM]. For the same compound, the values for the activity change, negative = cytotoxic in experiment [3] and in experiment [5] were 18.8% [at 15.8 µM] and 12.8% [at 15.8 µM], respectively. Moreover, the cytotoxicity in experiment [4] was 0.643% [at 15.8 µM]. Further, the cytotoxicity increase in experiment [6] is -2.77% [at 15.8 µM]. In addition, the viability change, negative = cytotoxic in experiment [8] is -5.43% [at 15.8 µM].
For `Nc1ccc(Cl)c([N+](=O)[O-])c1`, the Potency result in experiment [1], in experiment [2], in experiment [3], in experiment [4], in experiment [5] and in experiment [6] was “inactive” throughout. Also, the Potency entry in experiment [7] and in experiment [8] was “inactive” in each case.
For the compound `CCC(O)CO` (stereo not drawn), the Potency entry in experiment [1], in experiment [2], in experiment [3], in experiment [4], in experiment [5] and in experiment [6] was “inactive” in each case. For the same compound, the Potency entry in experiment [7] and in experiment [8] was “inactive” throughout.
Regarding `CC(C)=NNC(N)=S`, the Potency entry in experiment [1], in experiment [2], in experiment [3], in experiment [4], in experiment [5] and in experiment [6] was “inactive” each time. For the same compound, the Potency result in experiment [7] and in experiment [8] was “inactive” throughout.
Take `C/C=C/C(=O)OCC(C)C`: the Potency entry in experiment [1], in experiment [2], in experiment [3], in experiment [4], in experiment [5] and in experiment [6] was “inactive” throughout. The Potency result in experiment [7] and in experiment [8] was “inactive” in each case.
Take `CCC(=O)OC/C=C(\C)CCC=C(C)C`: the Potency entry in experiment [1], in experiment [2], in experiment [3], in experiment [4], in experiment [5] and in experiment [6] was “inactive” throughout. Also, the Potency result in experiment [7] and in experiment [8] was “inactive” each time.
For `Cc1ccc(C=O)cc1`, the Potency result in experiment [1], in experiment [2], in experiment [3], in experiment [4], in experiment [5] and in experiment [6] was “inactive” in each case. Further, the Potency result in experiment [7] and in experiment [8] was “inactive” each time.
As to `Cc1ccc2nc(-c3ccc(N)cc3)sc2c1S(=O)(=O)O`, the Potency result in experiment [1], in experiment [2], in experiment [3], in experiment [4], in experiment [5] and in experiment [6] was “inactive” throughout. Moreover, the Potency entry in experiment [7] and in experiment [8] was “inactive” in each case.
In the case of `CC(=O)CC(N)=O`, the Potency result in experiment [1], in experiment [2], in experiment [3], in experiment [4], in experiment [5] and in experiment [6] was “inactive” in each case. In addition, the Potency entry in experiment [7] and in experiment [8] was “inactive” in each case.
In the case of `C=CC(C)(C)O`, the Potency entry in experiment [1], in experiment [2], in experiment [3], in experiment [4], in experiment [5] and in experiment [6] was “inactive” each time. Also, the Potency result in experiment [7] and in experiment [8] was “inactive” throughout.
As for `O=C1OC(=O)c2cc(-c3ccc4c(c3)C(=O)OC4=O)ccc21`, the Potency entry in experiment [1], in experiment [2], in experiment [3], in experiment [4], in experiment [5] and in experiment [6] was “inactive” each time. Also, the Potency result in experiment [7] and in experiment [8] was “inactive” each time.
Take `CCSCC`: the Potency result in experiment [1], in experiment [2], in experiment [3], in experiment [4], in experiment [5] and in experiment [6] was “inactive” in each case. Further, the Potency result in experiment [7] and in experiment [8] was “inactive” throughout.
Regarding `C/C(=C\c1ccc(C(=O)O)cc1)c1ccc2c(c1)C(C)(C)CCC2(C)C`, the Potency entry in experiment [1], in experiment [2], in experiment [3], in experiment [4], in experiment [5] and in experiment [6] was “inactive” throughout. For the same compound, the Potency entry in experiment [7] and in experiment [8] was “inactive” each time.
For the compound `CCCCNc1ccc(NCCCC)c2c1C(=O)c1ccccc1C2=O`, the activity change, negative = cytotoxicity in experiment [1] was -12.2% [at 31.6 µM]; in experiment [2], -2.93% [at 15.8 µM]; in experiment [7], 9.94% [at 15.8 µM]. The activity change, negative = cytotoxic was 1.33% [at 15.8 µM] in experiment [3] and -5.13% [at 15.8 µM] in experiment [5]. In addition, in experiment [4], the cytotoxicity was 1.41% [at 15.8 µM]. Besides, the cytotoxicity increase in experiment [6] was -1.5% [at 15.8 µM]. Also, in experiment [8], the viability change, negative = cytotoxic is 0.0909% [at 15.8 µM].
In the case of `CC(C)(C)c1ccc(OC2CCCCC2O)cc1` (stereo not drawn), the results for the Potency in experiment [1] and in experiment [6] were 71.3 µM (active) and 49 µM (active), respectively. Also, the Potency result in experiment [2], in experiment [4], in experiment [5] and in experiment [8] was “inactive” throughout.
For the compound `c1ccc2cc3c4ccccc4c4ccccc4c3cc2c1`, the Potency in experiment [1] was 101 µM (active). Further, the Potency result in experiment [2], in experiment [3], in experiment [4], in experiment [5], in experiment [7] and in experiment [8] was “inactive” throughout.
`O=[N+]([O-])c1ccc(CO)cc1`: the Potency entry in experiment [1], in experiment [2], in experiment [3], in experiment [4], in experiment [7] and in experiment [8] was “inactive” in each case.
With `CCN(CC)c1ccc(C=O)cc1`, the Potency entry in experiment [1], in experiment [2], in experiment [4], in experiment [5], in experiment [6] and in experiment [8] was “inactive” throughout.
Regarding `O=c1cc[nH]cc1`, the Potency result in experiment [1], in experiment [2], in experiment [3], in experiment [4], in experiment [5] and in experiment [7] was “inactive” in each case. Besides, in experiment [8], the Potency entry was “inactive”.
Regarding `CC(C)(c1ccc(Oc2ccc(N)cc2)cc1)c1ccc(Oc2ccc(N)cc2)cc1`, the Potency in experiment [1] was 80 µM (active). The Potency result in experiment [2], in experiment [4], in experiment [5] and in experiment [6] was “inactive” in each case.
With `CC(=O)[C@]1(O)Cc2c(O)c3c(c(O)c2[C@@H](O[C@H]2C[C@H](N)[C@H](O)[C@H](C)O2)C1)C(=O)c1ccccc1C3=O`, the Potency entry in experiment [1] and in experiment [4] was “inactive” each time. The Potency is 6.01 µM (active) in experiment [2], 0.0756 µM (active) in experiment [3] and 0.535 µM (active) in experiment [7].
For `Cc1ccc(N=Nc2c(O)ccc3ccccc23)c(C)c1`, the Potency entry in experiment [1], in experiment [2], in experiment [3], in experiment [4], in experiment [5] and in experiment [6] was “inactive” each time. In experiment [8], the Potency result was “inactive”.
On to `COc1c(Br)cc(Br)c(C)c1Br`, for which the Potency entry in experiment [1], in experiment [2], in experiment [3], in experiment [4], in experiment [5] and in experiment [7] was “inactive” each time. Further, the Potency entry in experiment [8] was “inactive”.
